A short description of assay [1]: ATG_CMV_CIS: Attagene CIS-FACTORIAL HepG2 Assay for human CMV (Internal Marker) (AID 2282928; active = hit-call score of the fitted dose curve at least 0.9, where 1 is the maximum; inactive = score below 0.9;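 note: endpoint acts as a background internal control marker rather than a target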). The conditions noted are these: HepG2 CMV promoter reporter, transcription factor profiling; actives raise or lower the signal. The procedure, abridged:
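CMV internal-marker background readout in transiently transfected HepG2 cells bearing cis-regulated reporter units. Reporter mRNA is measured 24 h after dosing by RT-PCR and capillary electrophoresis, with bidirectional fitting against DMSO.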

A short description of assay [2]: ATG_GATA_CIS: Attagene CIS-FACTORIAL HepG2 Assay for human GATA Binding Protein (AID 2282944; active = hit-call score of the fitted dose curve at least 0.9, where 1 is the maximum; inactive = score below 0.9). The conditions noted are these: HepG2 GATA cis-element reporter, Attagene multiplex mRNA; actives raise or lower the signal. The procedure, abridged:
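HepG2 cells transiently transfected with multiplexed cis-element reporter units reflecting endogenous transcription factor activity; reporter mRNA measured after 24 h dosing by RT-PCR, 6-FAM labeling, HpaI digestion and capillary electrophoresis. Bidirectional fitting versus DMSO baseline.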

In assay [3] the target is Paired box protein Pax-6 (Homo sapiens) (UniProt P26367). Briefly: ATG_Pax6_CIS: Attagene CIS-FACTORIAL HepG2 Assay for human Paired Box 6 (PAX6) (AID 2282956; active = hit-call score of the fitted dose curve at least 0.9, where 1 is the maximum; inactive = score below 0.9). The conditions noted are these: HepG2 CIS-FACTORIAL PAX6 reporter transcription, RNA readout; actives raise or lower the signal. The procedure, abridged: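 HepG2 cells transiently transfected with cis-promoter-driven multiplexed reporter units sensing endogenous transcription factor activity; 24 h chemical exposure. Reporter mRNA quantified by RT-PCR, 6-FAM labelling, HpaI digestion and capillary electrophoresis; bidirectional fit versus DMSO baseline.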
Paired box protein Pax-6 (Homo sapiens), sequence (P26367 whole entry, looked up): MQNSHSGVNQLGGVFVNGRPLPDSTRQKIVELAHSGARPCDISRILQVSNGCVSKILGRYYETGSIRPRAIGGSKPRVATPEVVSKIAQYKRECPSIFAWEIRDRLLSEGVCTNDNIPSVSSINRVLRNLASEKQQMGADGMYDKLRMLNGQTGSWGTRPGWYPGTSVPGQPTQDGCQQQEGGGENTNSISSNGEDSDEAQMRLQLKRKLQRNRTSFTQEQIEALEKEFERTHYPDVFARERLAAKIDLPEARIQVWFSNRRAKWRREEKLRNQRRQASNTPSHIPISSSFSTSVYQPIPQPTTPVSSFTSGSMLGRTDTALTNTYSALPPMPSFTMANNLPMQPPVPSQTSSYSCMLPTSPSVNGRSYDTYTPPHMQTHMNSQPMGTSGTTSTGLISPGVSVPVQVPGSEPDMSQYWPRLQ

Assay [4] can be described thus: ATG_PPRE_CIS: Attagene CIS-FACTORIAL HepG2 Assay for human Peroxisome Proliferator-activated Response Element (PPRE) (AID 2282958; active = hit-call score of the fitted dose curve at least 0.9, where 1 is the maximum; inactive = score below 0.9). The conditions noted are these: HepG2 PPRE cis-element reporter, Attagene transcription factor profiling; actives raise or lower the signal. An outline of the steps:
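DMSO served as negative control and baseline for bidirectional curve fitting. Signal came from PPRE-regulated reporter mRNA in HepG2 cells, measured 24 h post-dosing by RT-PCR, 6-FAM primer extension and capillary electrophoresis.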

Assay [5] is described as follows: ATG_SREBP_CIS: Attagene CIS-FACTORIAL HepG2 Assay for human Sterol Regulatory Element Binding (SREBP) (AID 2282962; active = hit-call score of the fitted dose curve at least 0.9, where 1 is the maximum; inactive = score below 0.9). The conditions noted are these: HepG2 Attagene cis-factorial SREBP reporter, mRNA; actives raise or lower the signal. The procedure, abridged: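 HepG2 cells transiently transfected with multiplexed cis-promoter reporter units sensing endogenous transcription factors; reporter mRNA measured 24 h after dosing by RT-PCR, 6-FAM labeling, HpaI digestion and capillary electrophoresis. Bidirectional fit versus DMSO.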

In assay [6] the target is Oxysterols receptor LXR-beta (Homo sapiens) (UniProt P55055). Briefly: ATG_LXRb_TRANS: Attagene TRANS-FACTORIAL HepG2 Assay for human Liver X Receptor beta (LXRb) (AID 2282981). The conditions noted are these: HepG2 Attagene TRANS GAL4-LXRb reporter, mRNA. The procedure, abridged:
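In this TRANS format, exogenous chimeric NR-Gal4 protein activity, not endogenous factors, drives reporter expression in transfected human HepG2 cells. Exposure lasted 24 h; reporter mRNA was read by fluorescent capillary electrophoresis.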

Assay [7] concerns the target Hepatocyte nuclear factor 4-alpha (Homo sapiens) (UniProt P41235). Description: ATG_HNF4a_TRANS: Attagene TRANS-FACTORIAL HepG2 Assay for human Hepatocyte Nuclear Factor 4 alpha (HNF4a) (AID 2282982). The conditions noted are these: HepG2 HNF4a transactivation reporter, mRNA readout. The procedure, abridged:
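Cells used were human HepG2, transiently carrying GAL4-UAS reporter units read out against exogenous NR-GAL4 chimeras. Reporter transcript levels after 24 h dosing were quantified by fluorescent RT-PCR and capillary electrophoresis.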

Assay [8] can be described thus: ATG_M_32_TRANS: Attagene TRANS-FACTORIAL HepG2 Assay for M32 Transcription Factor (Internal Marker) (AID 2282984).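 Note: transcript level of a background control reporter unit measured by RT-PCR and capillary electrophoresis.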 The conditions noted are these: HepG2 Attagene TRANS M32 internal marker reporter. An outline of the steps: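 Human hepatoma HepG2, transient MRTU transfection, 24 h treatment. RNA → RT-PCR → fluorescent primer extension → HpaI digest (2 h, 37 C) → CE. Positive-direction fit vs DMSO.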

The target of assay [9] is Nuclear receptor subfamily 4 group A member 2 (Homo sapiens) (UniProt P43354). Briefly: ATG_NURR1_TRANS: Attagene TRANS-FACTORIAL HepG2 Assay for human Nuclear Receptor Related Protein 1 (NURR1) (AID 2282985). The conditions noted are these: HepG2 Attagene TRANS reporter, mRNA readout. The procedure, abridged:
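After 24 h chemical dosing, total RNA from transiently transfected HepG2 cells was reverse-transcribed and reporter cDNA PCR-amplified, FAM-labelled and analysed by capillary electrophoresis. Activity fitted in positive direction, DMSO as negative control.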

The target in assay [10] is Cellular tumor antigen p53 (Homo sapiens) (UniProt P04637). Description: TOX21_p53_BLA_p2_ratio: Tox21 HCT-116 p53 Agonism Beta-lactamase Assay, Ratio, Phase 2 (AID 2283592). The procedure, abridged:
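HCT116 p53-bla; 4000 cells/well; 5 h pre-incubation; cpd in DMSO, 217-fold dilution; 16 h 37C/5% CO2; CCF4-AM 2 h RT; Ex 405, Em 460/530 ratio; DMSO = baseline; positive fitting direction.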

Assay [11] can be described thus: TOX21_p53_BLA_p5_viability: Viability Assessment in the Tox21 HCT-116 p53 Agonism Beta-lactamase Assay, Phase 5 (AID 2283600). An outline of the steps:
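4000 cells/well; 5 h pre-incubation; DMSO compounds pin-transferred, 217-fold dilution; 16 h, 37C/5% CO2; CCF4-AM 2 h RT; CellTiter-Glo 30 min RT; luminescence.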

A short description of assay [12]: ATG_FoxO_CIS: Attagene CIS-FACTORIAL HepG2 Assay for human Forkhead box O (FoxO) (AID 2282943; active = hit-call score of the fitted dose curve at least 0.9, where 1 is the maximum; inactive = score below 0.9). The conditions noted are these: HepG2 Attagene cis-reporter, FoxO element, mRNA; actives raise or lower the signal. An outline of the steps:
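Values reflect reporter mRNA induction or loss in HepG2 cells 24 h post-dosing, fitted bidirectionally with DMSO as negative control and baseline. Detection used RT-PCR and fluorescence capillary electrophoresis.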

The nature of assay [13]: ATG_M_06_TRANS: Attagene TRANS-FACTORIAL HepG2 Assay for M06 Transcription Factor (Internal Marker) (AID 2282983). The conditions noted are these: HepG2 Attagene TRANS M06 internal marker reporter. An outline of the steps: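 Transfect HepG2 with MRTUs → dose compounds 24 h → isolate RNA, oligo(dT) RT → PCR with reporter primers → 6-FAM primer extension → HpaI digest → CE fragment analysis. Positive direction vs DMSO.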

Assay [14] has as its target human Peroxisome Proliferator-activated Receptor alpha (PPARa), PPARA (gene 5465) (UniProt Q07869). Briefly: ATG_PPARa_TRANS: Attagene TRANS-FACTORIAL HepG2 Assay for human Peroxisome Proliferator-activated Receptor alpha (PPARa) (AID 2283001). An outline of the steps: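 Gain-of-signal endpoint: reporter mRNA induction relative to DMSO, detected by fluorescent RT-PCR and capillary electrophoresis. HepG2 cells transiently carried GAL4-UAS-driven reporter units plus NR-Gal4 fusion; exposure lasted 24 h.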

In assay [15] the target is Cellular tumor antigen p53 (Homo sapiens) (UniProt P04637). Briefly: TOX21_p53_BLA_p5_ratio: Tox21 HCT-116 p53 Agonism Beta-lactamase Assay, Ratio, Phase 5 (AID 2283599). An outline of the steps:
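HCT-116 cells carrying a p53-inducible beta-lactamase reporter were seeded at 4000 cells/well and dosed after 5 h with compound in DMSO (217-fold dilution). After 16 h at 37C, CCF4-AM substrate was added for 2 h, and the 460/530 nm emission ratio was scored as gain-of-signal versus DMSO.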

A short description of assay [16]: ATG_Ets_CIS: Attagene CIS-FACTORIAL HepG2 Assay for human Erythroblast Transformation Specific (ETS) (AID 2282941; active = hit-call score of the fitted dose curve at least 0.9, where 1 is the maximum; inactive = score below 0.9). The conditions noted are these: HepG2 ETS cis-reporter transcription, actives raise or lower the signal. An outline of the steps:
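HepG2 cells transfected with multiple cis-regulated reporter units measuring endogenous ETS-driven transcription, 24 h after dosing. Reporter mRNA quantified by RT-PCR with capillary electrophoresis; bidirectional fit relative to DMSO.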

Assay [17] addresses human Thyroid Receptor alpha (THRa1), THRA (gene 7067) (UniProt P10827). Briefly: ATG_THRa1_TRANS: Attagene TRANS-FACTORIAL HepG2 Assay for human Thyroid Receptor alpha (THRa1) (AID 2283014). The procedure, abridged: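 Reporter transcript induction, read by capillary electrophoresis of 6-FAM-labelled RT-PCR products, reflects activity of a transfected THRa1-Gal4 fusion in HepG2 liver cells. Cells were dosed for 24 h; activity was fitted in the positive direction against DMSO.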

Assay [18] is described as follows: ATG_AP_1_CIS: Attagene CIS-FACTORIAL HepG2 Assay for human Activator Protein 1 (AP-1) (AID 2282931; active = hit-call score of the fitted dose curve at least 0.9, where 1 is the maximum; inactive = score below 0.9). The conditions noted are these: HepG2 Attagene cis-factorial AP-1 reporter mRNA; actives raise or lower the signal. The procedure, abridged: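 We transfected HepG2 cells transiently with a set of cis-regulated reporter transcription units, dosed them for 24 h, and quantified reporter mRNA via RT-PCR and capillary electrophoresis, scoring gain or loss of signal relative to DMSO.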

Assay [19] addresses Retinoic acid receptor RXR-alpha (Homo sapiens) (UniProt P19793). Description: ATG_RXRa_TRANS: Attagene TRANS-FACTORIAL HepG2 Assay for human Retinoid X Receptor alpha (RXRa) (AID 2283012). An outline of the steps:
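Transient transfection of human HepG2 with multiple GAL4-UAS reporter constructs; 24 h compound exposure; total RNA isolated, reverse-transcribed, PCR-amplified, 6-FAM labelled, HpaI-cut, resolved by capillary electrophoresis. Positive-direction fit versus DMSO.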

For assay [20], the target named is Hepatocyte nuclear factor 3-beta (Homo sapiens) (UniProt Q9Y261). Description: ATG_FoxA2_CIS: Attagene CIS-FACTORIAL HepG2 Assay for human Forkhead box A2 (FOXA2) (AID 2282942; active = hit-call score of the fitted dose curve at least 0.9, where 1 is the maximum; inactive = score below 0.9). The conditions noted are these: HepG2 cis-reporter transcription factor activity, 24 h; actives raise or lower the signal. The procedure, abridged: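 Multiplexed cis-element reporter assay in transiently transfected HepG2. Twenty-four hours post-dosing, RNA was reverse-transcribed, amplified, FAM-labelled, HpaI-digested and separated by CE. Activity gain or loss relative to DMSO.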
Hepatocyte nuclear factor 3-beta (Homo sapiens), sequence (Q9Y261 whole entry, looked up): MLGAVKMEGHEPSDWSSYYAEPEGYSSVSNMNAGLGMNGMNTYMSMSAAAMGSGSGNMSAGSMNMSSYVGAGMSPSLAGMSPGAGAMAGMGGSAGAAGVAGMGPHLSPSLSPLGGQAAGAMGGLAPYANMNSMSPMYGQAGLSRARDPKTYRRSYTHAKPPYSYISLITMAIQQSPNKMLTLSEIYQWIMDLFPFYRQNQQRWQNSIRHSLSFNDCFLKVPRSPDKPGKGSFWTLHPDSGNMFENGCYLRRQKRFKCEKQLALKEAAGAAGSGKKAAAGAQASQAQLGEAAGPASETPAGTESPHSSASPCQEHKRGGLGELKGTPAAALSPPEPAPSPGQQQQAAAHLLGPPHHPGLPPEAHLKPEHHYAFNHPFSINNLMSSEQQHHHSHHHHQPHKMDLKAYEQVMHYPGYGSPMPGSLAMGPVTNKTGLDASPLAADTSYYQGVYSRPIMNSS

Molecules are shown by their SMILES. “And” between values parts separate entries of the source, which are not always exact repeats. Identical values can stand only once. Records with an inconclusive call do not appear. The source holds several records for some structures; these can differ, active in one and inactive in another. The source made the active and inactive calls. Rule for the calls, unless noted: active = hit-call score of the fitted dose curve at least 0.9, where 1 is the maximum; inconclusive = response in the unintended direction; inactive = score below 0.9.

Hepatocyte nuclear factor 4-alpha (Homo sapiens), sequence (P41235 whole entry, looked up, the tested form may be a part): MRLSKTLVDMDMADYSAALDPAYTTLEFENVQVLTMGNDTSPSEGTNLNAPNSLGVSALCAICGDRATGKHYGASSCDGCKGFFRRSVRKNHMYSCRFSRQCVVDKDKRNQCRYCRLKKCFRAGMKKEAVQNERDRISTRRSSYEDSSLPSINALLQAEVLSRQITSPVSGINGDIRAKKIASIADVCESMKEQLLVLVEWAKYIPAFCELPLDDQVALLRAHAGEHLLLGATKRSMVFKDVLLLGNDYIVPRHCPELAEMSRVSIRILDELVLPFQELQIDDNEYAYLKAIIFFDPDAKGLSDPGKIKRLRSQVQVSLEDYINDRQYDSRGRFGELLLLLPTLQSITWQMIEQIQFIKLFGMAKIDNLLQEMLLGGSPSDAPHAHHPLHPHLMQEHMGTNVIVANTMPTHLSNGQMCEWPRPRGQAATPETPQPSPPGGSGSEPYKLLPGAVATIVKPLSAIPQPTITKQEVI
Cellular tumor antigen p53 (Homo sapiens), sequence (P04637 whole entry, looked up): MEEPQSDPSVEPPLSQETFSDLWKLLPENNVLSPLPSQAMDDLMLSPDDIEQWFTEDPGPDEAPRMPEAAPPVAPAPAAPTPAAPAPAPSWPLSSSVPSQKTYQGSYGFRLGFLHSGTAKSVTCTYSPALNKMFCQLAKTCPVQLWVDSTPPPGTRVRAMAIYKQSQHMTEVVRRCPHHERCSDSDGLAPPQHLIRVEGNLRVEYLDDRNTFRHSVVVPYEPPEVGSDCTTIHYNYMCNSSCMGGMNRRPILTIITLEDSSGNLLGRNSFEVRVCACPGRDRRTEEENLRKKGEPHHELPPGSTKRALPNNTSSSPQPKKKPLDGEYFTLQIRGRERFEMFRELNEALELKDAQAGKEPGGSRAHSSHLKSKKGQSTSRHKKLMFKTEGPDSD
Nuclear receptor subfamily 4 group A member 2 (Homo sapiens), sequence (P43354 whole entry, looked up): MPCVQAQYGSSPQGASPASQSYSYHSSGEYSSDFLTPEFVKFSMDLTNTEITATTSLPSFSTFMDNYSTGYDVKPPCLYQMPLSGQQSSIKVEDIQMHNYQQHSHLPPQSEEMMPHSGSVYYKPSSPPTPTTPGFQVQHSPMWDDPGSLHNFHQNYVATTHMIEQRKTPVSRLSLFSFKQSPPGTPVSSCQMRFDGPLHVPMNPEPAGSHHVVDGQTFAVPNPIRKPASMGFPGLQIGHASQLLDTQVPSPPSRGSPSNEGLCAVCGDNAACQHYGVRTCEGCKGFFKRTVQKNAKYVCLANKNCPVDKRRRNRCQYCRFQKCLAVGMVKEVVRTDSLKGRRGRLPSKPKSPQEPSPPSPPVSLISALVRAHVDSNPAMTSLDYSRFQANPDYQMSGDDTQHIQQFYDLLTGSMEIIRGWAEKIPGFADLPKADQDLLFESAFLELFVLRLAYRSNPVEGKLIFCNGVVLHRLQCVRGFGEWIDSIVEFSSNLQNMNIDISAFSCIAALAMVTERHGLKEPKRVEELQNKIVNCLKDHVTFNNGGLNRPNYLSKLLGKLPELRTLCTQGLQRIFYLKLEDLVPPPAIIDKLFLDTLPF
Retinoic acid receptor RXR-alpha (Homo sapiens), sequence (P19793 whole entry, looked up, the tested form may be a part): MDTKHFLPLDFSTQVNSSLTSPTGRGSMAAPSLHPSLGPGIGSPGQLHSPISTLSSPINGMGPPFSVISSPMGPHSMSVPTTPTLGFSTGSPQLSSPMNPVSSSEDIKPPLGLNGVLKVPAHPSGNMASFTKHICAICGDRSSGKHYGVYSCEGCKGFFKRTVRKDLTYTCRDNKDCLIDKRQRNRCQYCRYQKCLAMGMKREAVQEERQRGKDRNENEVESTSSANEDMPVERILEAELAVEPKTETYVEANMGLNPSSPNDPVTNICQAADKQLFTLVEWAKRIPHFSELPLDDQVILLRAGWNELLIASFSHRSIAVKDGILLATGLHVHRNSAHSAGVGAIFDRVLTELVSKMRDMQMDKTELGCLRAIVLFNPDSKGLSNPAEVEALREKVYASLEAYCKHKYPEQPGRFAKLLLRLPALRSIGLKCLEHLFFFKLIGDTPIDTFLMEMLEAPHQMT
Oxysterols receptor LXR-beta (Homo sapiens), sequence (P55055 whole entry, looked up, the tested form may be a part): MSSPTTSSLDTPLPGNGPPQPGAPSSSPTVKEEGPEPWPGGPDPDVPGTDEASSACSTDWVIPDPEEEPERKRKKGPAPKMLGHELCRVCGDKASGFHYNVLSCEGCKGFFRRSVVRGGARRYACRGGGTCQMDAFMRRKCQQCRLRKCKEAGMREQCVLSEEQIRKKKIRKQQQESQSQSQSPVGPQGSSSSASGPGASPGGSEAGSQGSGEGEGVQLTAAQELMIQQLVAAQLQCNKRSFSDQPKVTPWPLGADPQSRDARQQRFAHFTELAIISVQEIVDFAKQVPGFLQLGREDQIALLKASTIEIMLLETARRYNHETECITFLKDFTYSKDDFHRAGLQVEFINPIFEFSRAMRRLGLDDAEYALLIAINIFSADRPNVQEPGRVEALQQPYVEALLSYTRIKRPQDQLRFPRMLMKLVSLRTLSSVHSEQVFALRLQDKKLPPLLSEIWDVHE
human Thyroid Receptor alpha (THRa1), THRA (gene 7067), sequence (P10827 whole entry, looked up, the tested form may be a part): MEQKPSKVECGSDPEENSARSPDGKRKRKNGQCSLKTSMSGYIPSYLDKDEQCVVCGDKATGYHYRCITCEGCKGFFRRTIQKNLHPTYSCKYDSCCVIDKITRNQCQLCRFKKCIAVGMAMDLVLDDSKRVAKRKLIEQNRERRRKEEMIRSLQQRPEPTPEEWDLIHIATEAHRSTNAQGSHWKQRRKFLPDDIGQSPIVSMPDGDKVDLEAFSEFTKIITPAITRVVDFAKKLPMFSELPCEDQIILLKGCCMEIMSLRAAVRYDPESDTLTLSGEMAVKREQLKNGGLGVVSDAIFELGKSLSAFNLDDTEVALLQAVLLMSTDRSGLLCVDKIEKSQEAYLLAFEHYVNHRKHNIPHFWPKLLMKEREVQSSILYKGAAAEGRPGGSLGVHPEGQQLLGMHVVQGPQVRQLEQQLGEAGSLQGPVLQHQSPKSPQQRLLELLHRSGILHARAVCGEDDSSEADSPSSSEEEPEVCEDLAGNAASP
human Peroxisome Proliferator-activated Receptor alpha (PPARa), PPARA (gene 5465), sequence (Q07869 whole entry, looked up, the tested form may be a part): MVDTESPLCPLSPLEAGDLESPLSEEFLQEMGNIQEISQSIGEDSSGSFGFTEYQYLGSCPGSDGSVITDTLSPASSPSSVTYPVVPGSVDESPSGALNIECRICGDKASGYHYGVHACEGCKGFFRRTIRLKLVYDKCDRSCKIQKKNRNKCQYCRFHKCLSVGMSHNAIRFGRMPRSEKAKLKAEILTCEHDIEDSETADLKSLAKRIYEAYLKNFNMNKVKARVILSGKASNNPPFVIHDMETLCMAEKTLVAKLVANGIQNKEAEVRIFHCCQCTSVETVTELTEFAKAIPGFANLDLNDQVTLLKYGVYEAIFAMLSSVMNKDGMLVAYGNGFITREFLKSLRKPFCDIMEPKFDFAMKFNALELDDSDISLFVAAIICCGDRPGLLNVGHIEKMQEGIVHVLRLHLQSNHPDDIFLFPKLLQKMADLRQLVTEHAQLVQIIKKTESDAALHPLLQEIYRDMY

As to `CC1(C)CC(=O)CC(C)(C)N1[O]`, the call in [1], in [2], in assay [3], in [4], in assay [5] and in assay [6] was inactive. The molecule was called inactive in [7], in [8], in assay [9], in assay [10] and in assay [11].
Take `ClCC(Cl)Cl`: the molecule was called inactive in [1], in assay [12], in assay [3], in assay [4], in assay [5] and in assay [13]. In addition, the outcome in assay [14], in assay [10], in assay [15] and in assay [11] was inactive.
Take `C=Cc1cccc(CCl)c1`: in assay [16], the AC50 (commonly the concentration giving half of the maximal activity seen) was 100 µM (active). Moreover, the molecule was called inactive in assay [2], in assay [3], in assay [7], in [8], in [9] and in [14]. Besides, the outcome in assay [17], in assay [10], in [15] and in assay [11] was inactive.
Turning to `CC(C)(C)C(O)C(Oc1ccc(-c2ccccc2)cc1)n1cncn1` (stereo not given), the AC50 in [1] is 33.4 µM (active); in assay [18] it was 44.2 µM (active); in assay [5], 12.7 µM (active); in assay [9], 53.9 µM (active). Besides, the call in assay [12], in assay [3], in [4], in [13], in assay [8] and in [19] was inactive.
On to `CC(C)(c1cc(Cl)c(O)c(Cl)c1)c1cc(Cl)c(O)c(Cl)c1`, for which the AC50 in [1] was 8 µM (active); in assay [9], 47.9 µM (active); in [10], 37 µM (active) and 16.5 µM (active); in [15], 24.2 µM (active). The molecule was called inactive in assay [16], in assay [20], in [12], in [2], in assay [4] and in assay [5]. Also, the result in assay [6], in assay [7], in assay [13], in assay [8], in [19] and in assay [17] was inactive. Besides, the outcome in assay [15] and in [11] was inactive.

The values are drawn from PubChem BioAssay (EPA / NIEHS).
